Screening data from PubChem.
This is a sample that favours compounds with a hit; in the whole collection about 9.2% have one here.
SMN2 splice up: SMN2 splice variant enhancement | HEK293 SMN2-luciferase splicing reporter, luminescence, 30-36 h | Potency, µM (top dose mostly 46.1 µM), inactives show at the highest dose activity change, positive = activation, most hits filed as activators | 210,000 compounds, 2.8% hits | AID 1458; further: % of control where 0% means no effect; nearly all actives have a fitted effect of over 55% in size
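qHTS luciferase splicing reporter: luminescence rises when SMN2 exon 7 is included in transfected HEK293 cells. Compound exposure lasted 30-36 h at 37C, with 4.5 mM final sodium butyrate as control, followed by a ONE-Glo read.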
FLuc counter: firefly luciferase modulation, counter-screen for miR-21 project. purified FLuc, Km substrates, luminescence inhibition. Potency, µM (doses to about 57.5 µM), for the others: top-dose activity change, negative = inhibition, actives largely listed as inhibitors. 360,000 compounds, 6.9% hits. AID 588342;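 further: plate controls were vehicle for no effect and reference inhibitor for full effect; nearly all actives have a fitted effect of over 55% in size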
Target sequence (P08659 whole entry, looked up): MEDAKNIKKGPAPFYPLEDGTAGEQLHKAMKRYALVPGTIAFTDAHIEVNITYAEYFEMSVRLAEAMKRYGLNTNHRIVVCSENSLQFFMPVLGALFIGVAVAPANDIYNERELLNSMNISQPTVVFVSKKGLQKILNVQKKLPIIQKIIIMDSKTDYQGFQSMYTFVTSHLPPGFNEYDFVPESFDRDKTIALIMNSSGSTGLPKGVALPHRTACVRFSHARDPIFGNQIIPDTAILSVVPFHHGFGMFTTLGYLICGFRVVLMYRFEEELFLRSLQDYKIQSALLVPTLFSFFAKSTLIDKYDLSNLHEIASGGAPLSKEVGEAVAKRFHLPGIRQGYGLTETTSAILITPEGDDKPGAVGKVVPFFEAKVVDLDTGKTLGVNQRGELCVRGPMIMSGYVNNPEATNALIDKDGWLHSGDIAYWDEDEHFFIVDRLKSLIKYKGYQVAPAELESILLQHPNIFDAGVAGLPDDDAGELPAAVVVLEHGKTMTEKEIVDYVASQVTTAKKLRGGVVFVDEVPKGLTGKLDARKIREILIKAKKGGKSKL
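Purified P. pyralis luciferase (10nM final) with 10uM D-luciferin and 10uM ATP (Km levels) in 50mM Tris acetate pH 7.5, 10mM Mg acetate, 0.01% Tween-20, 0.05% BSA; qHTS 6-point titration, ~60 µM downward; luminescence read.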
NPC1 prom act: activates the NPC1 promoter. Huh7 NPC1 promoter luciferase reporter, 24 h. Potency, µM (doses to about 9.22 µM), without a hit: top-dose activation, hits mostly activators. 320,000 compounds, 2.4% hits. AID 485313; further: % of control where 0% means no effect; nearly all actives have a fitted effect of over 60% in size
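Cells: Huh7 expressing luciferase under the NPC1 promoter, 1500/well. Seeded 2 h, compound added, incubated 24 h at 37 °C. Luciferase reagent, 10 min ambient, then luminescence.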
Rab9 promoter act: activates the Rab9 promoter; Potency, µM (doses to about 9.22 µM), without a hit: top-dose activation, negative = inhibition, actives largely listed as activators; AID 485297; 320,000 compounds, 2.8% hits; Huh7 Rab9 promoter-luciferase reporter, luminescence, 24 h; further: % of control where 0% means no effect; nearly all actives have a fitted effect of over 60% in size
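Cell-based reporter: Huh7 stable for Rab9 promoter-driven luciferase, plated in reduced-serum medium with 10% FBS at 1500 cells/well, compound-treated 24 h at 37 °C, luminescence read after 10 min reagent.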
ELG1 repair inh: blocks ELG1-dependent DNA repair in HEK293T cells. Potency, µM (top dose mostly 46.1 µM), inactives show at the top dose activity change, negative = inhibition, usual class: inhibitors. HEK293T ELG1-luciferase reporter, luminescence, 16 h; DNA damage induced by 5-fluorouridine. 330,000 compounds, 2.3% hits; further: on the % scale 0 is the no-effect control and ±100 the full control effect; nearly all actives have a fitted effect of over 55% in size
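Overnight (16 hr) co-exposure of 2,000 cells/well to 5-fluorouridine and compound at 37 °C preceded detection. Luciferase was quantified via ONE-Glo luminescence; loss of signal denotes inhibition.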
ELG1 genotox: inducers of genotoxicity in HEK293T ELG1-luciferase cells; HEK293T ELG1-luciferase reporter, luminescence, 16 h; 330,000 compounds, 1.3% hits; AID 504466; Potency, µM (highest dose often 46 µM), for inactives: at the top dose activity change, positive = activation, most hits filed as activators; further: % of control where 0% means no effect; nearly all actives have a fitted effect of over 60% in size
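Genotoxic stress is detected as increased luminescence from luciferase-tagged ELG1 in HEK293T cells, measured with ONE-Glo after a 16 hr treatment at 37 °C.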
Numbers without * were called inactive; [ ] = remark or other dose. The call rests on the fitted dose curve; in most records, active means well fitted curve in the direction sought with a large enough effect; inconclusive means small, poorly fitted or top-dose-only effect, or another doubt; inactive means no such curve, though single readings can be large; an effect the other way counts as inactive or inconclusive. Potency means the concentration at half of the fitted maximal effect.

O=C(O)Cc1ccc(NC(=O)c2ccc3c(c2)C(=O)N(CC2CCCO2)C3=O)cc1 (centres undefined) was read as FLuc counter -1%, NPC1 prom act 10%, Rab9 promoter act -4%, ELG1 repair inh -2% and ELG1 genotox 15%.
CC(C)c1csc(CN2CCC(N3CCC(C(=O)NCC4CCCO4)CC3)CC2)n1 (centres undefined) was read as FLuc counter 6%, NPC1 prom act 1%, Rab9 promoter act -4%, ELG1 repair inh -3% and ELG1 genotox -3%.
Screening Cc1cc(C)n(-c2nc(NCCC(C)C)c3c4c(sc3n2)COC(C)(C)C4)n1 returned SMN2 splice up -36%, FLuc counter -11%, NPC1 prom act -3%, Rab9 promoter act -3%, ELG1 repair inh 18µM* and ELG1 genotox -18%.
Screening CC(C)CN1CCCC2(CCN(C(=O)c3cc(C(F)(F)F)cc(C(F)(F)F)c3)CC2)C1 returned SMN2 splice up 4%.
Screening O=C(COc1ccc(NC(=O)c2ccccc2)cc1)c1ccccc1 returned FLuc counter 2.1µM*, NPC1 prom act inconclusive, Rab9 promoter act 15%, ELG1 repair inh 14% and ELG1 genotox 4%.
For Cc1ccc2nc(N/N=C\c3ccc([N+](=O)[O-])o3)nc(-c3ccccc3)c2c1 the results were SMN2 splice up -27%, FLuc counter 7.6µM*, NPC1 prom act 0%, Rab9 promoter act 3%, ELG1 repair inh 21µM* and ELG1 genotox -19%.
Screening CCc1cccc(NC(=O)Cn2c(=O)n(CCc3ccc(OC)c(OC)c3)c(=O)c3ccccc32)c1 returned SMN2 splice up -1% and FLuc counter -2%.
For O=C(CCCN1C(=O)/C(=C/c2ccc(F)cc2)SC1=S)NCCCn1ccnc1 the results were FLuc counter inconclusive, NPC1 prom act -3%, Rab9 promoter act -3%, ELG1 repair inh -8% and ELG1 genotox -5%.
COc1ccc(S(=O)(=O)NCCc2nnc3ccc(SCC(=O)Nc4cc(C)cc(C)c4)nn23)cc1 was read as FLuc counter -8%.
COc1cccc(NC(=O)CSc2nc3c(oc4ccccc43)c(=O)[nH]2)c1 was read as SMN2 splice up 29%, FLuc counter 3.8µM*, NPC1 prom act 7%, Rab9 promoter act -3%, ELG1 repair inh inconclusive and ELG1 genotox 6%.
CC(=O)c1cccc(NC(=O)c2cc(-c3ccc4c(c3)OCCO4)on2)c1 was read as FLuc counter 0.15µM*.
For COc1ccc(-c2nnc(NC(=O)C3CCCO3)s2)cc1 (centres undefined) the results were SMN2 splice up 24%, FLuc counter 12µM*, NPC1 prom act 2.5µM*, Rab9 promoter act 4µM*, ELG1 repair inh inconclusive and ELG1 genotox inconclusive.
For COc1ccc(C(=O)Nc2nc(N)n(-c3ccccc3)n2)cc1 the results were SMN2 splice up 2%, FLuc counter 17µM*, NPC1 prom act 4%, Rab9 promoter act 4%, ELG1 repair inh inconclusive and ELG1 genotox 15%.
Screening COc1ccc(NC(=O)c2cc(S(=O)(=O)N3CCOCC3)ccc2C)cc1S(=O)(=O)N1CCOCC1 returned ELG1 repair inh inconclusive and ELG1 genotox -1%.
Screening COc1ccc(CNC(=O)COC(=O)c2c(NC(C)=O)sc(C)c2C)cc1 returned FLuc counter 3%, NPC1 prom act -4%, Rab9 promoter act -1%, ELG1 repair inh 0% and ELG1 genotox 2%.
For COCc1cc(CN2CCN(CCc3ccccc3)C(CCO)C2)ccc1OC (centres undefined) the results were FLuc counter -1%, NPC1 prom act 1%, Rab9 promoter act -1%, ELG1 repair inh -10% and ELG1 genotox 1%.
Screening CCC(C(=O)NN1C(=O)c2ccccc2C1=O)c1ccccc1 (centres undefined) returned SMN2 splice up 6%, FLuc counter -5%, NPC1 prom act -2%, Rab9 promoter act 1%, ELG1 repair inh 9% and ELG1 genotox 3%.
